Read-out in experiment [1]: Thrombomodulin, THBD (gene 7056)
The experiment is described as follows: BSK_CASM3C_Thrombomodulin: BioMAP Diversity Plus: CASM3C Assay for Thrombomodulin Biomarker Activity (AID 2283051).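 Also: thrombomodulin protein level measured by ELISA 24 h after dosing.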 The following applies: primary human coronary artery smooth muscle cells; actives raise or lower the signal.

Read-out in experiment [2]: Tissue Factor, F3 (gene 2152)
In words: BSK_CASM3C_TissueFactor: BioMAP Diversity Plus: CASM3C Assay for Tissue Factor Biomarker Activity (AID 2283052).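 Also: cell surface tissue factor protein level read by ELISA.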 The following applies: primary human coronary artery smooth muscle cells; actives raise or lower the signal.

Read-out in experiment [3]: Interferon-gamma inducible Protein 10 (IP10), CXCL10 (gene 3627)
The experiment is described as follows: BSK_hDFCGF_IP10: BioMAP Diversity Plus: hDFCGF Assay for Interferon-gamma inducible Protein 10 (IP10) Biomarker Activity (AID 2283053). The following applies: primary human foreskin fibroblasts; actives raise or lower the signal. In outline:
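Primary human foreskin fibroblasts exposed to chemicals for 24 h. IP-10 measured by ELISA; changes fitted bidirectionally against DMSO baseline.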

Read-out in experiment [4]: Urokinase-type plasminogen activator receptor (uPAR), PLAUR (gene 5329)
In words: BSK_CASM3C_uPAR: BioMAP Diversity Plus: CASM3C Assay for Urokinase-type plasminogen activator receptor (uPAR) Biomarker Activity (AID 2283054).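 Also: cell-surface uPAR protein level quantified by ELISA.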 As to conditions: primary human coronary artery smooth muscle cells; actives raise or lower the signal.

Read-out in experiment [5]: Vascular cell adhesion molecule 1 (VCAM1), VCAM1 (gene 7412)
The experiment is described as follows: BSK_CASM3C_VCAM1: BioMAP Diversity Plus: CASM3C Assay for Vascular cell adhesion molecule 1 (VCAM1) Biomarker Activity (AID 2283055).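 Also: VCAM-1 protein level quantified by ELISA on the cells.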 As to conditions: primary human coronary artery smooth muscle cells; actives raise or lower the signal.

Read-out in experiment [6]: Collagen III, COL3A1 (gene 1281)
In words: BSK_hDFCGF_CollagenIII: BioMAP Diversity Plus: hDFCGF Assay for Collagen III Biomarker Activity (AID 2283056). As to conditions: primary human foreskin fibroblasts; actives raise or lower the signal. In outline: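 hDFCGF primary human dermal fibroblasts; 24 h chemical exposure; collagen III by ELISA; bidirectional curve fit vs DMSO baseline (gain or loss of signal).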

Read-out in experiment [7]: Epidermal growth factor receptor (EGFR), EGFR (gene 1956)
The experiment is described as follows: BSK_hDFCGF_EGFR: BioMAP Diversity Plus: hDFCGF Assay for Epidermal growth factor receptor (EGFR) Biomarker Activity (AID 2283057). The following applies: primary human foreskin fibroblasts; actives raise or lower the signal. Summed up: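 Primary human foreskin fibroblasts (hDFCGF system), sampled 24 h after dosing; EGFR quantified by ELISA. Bidirectional fit relative to DMSO baseline; SRB total-protein staining in parallel cultures for cytotoxicity.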

The nature of experiment [8]: BSK_hDFCGF_Proliferation: Cell Proliferation Assessment in the BioMAP Diversity Plus: hDFCGF Assay (AID 2283059).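 Also: curves fitted for both rise and fall of signal versus DMSO baseline.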 The following applies: primary human foreskin fibroblasts. Summed up:
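This proliferation readout used SRB total-protein staining of human foreskin fibroblasts […], normalized to DMSO with bidirectional curve fitting.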

Read-out in experiment [9]: Macrophage colony-stimulating factor (MCSF), CSF1 (gene 1435)
The experiment is described as follows: BSK_hDFCGF_MCSF: BioMAP Diversity Plus: hDFCGF Assay for Macrophage colony-stimulating factor (MCSF) Biomarker Activity (AID 2283060). The following applies: primary human foreskin fibroblasts; actives raise or lower the signal. In outline:
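ELISA read-out of M-CSF in human dermal foreskin fibroblast cultures, 24 h after chemical dosing; gain or loss of signal fitted bidirectionally relative to DMSO baseline.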

The nature of experiment [10]: BSK_hDFCGF_SRB: Viability Assessment in the BioMAP Diversity Plus: hDFCGF Assay (AID 2283061).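 Also: cells exposed to compound for 24 h before the read.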 The following applies: primary human foreskin fibroblasts. In outline: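 Primary human foreskin fibroblasts; 24 h post-dose; fixed 10% TCA, stained 0.1% SRB, A560 read; total protein as overt cytotoxicity measure; curves fit bidirectionally vs DMSO control.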
Read-out in experiment [11]: Monokine induced gamma interferon (MIG), CXCL9 (gene 4283)
The experiment is described as follows: BSK_hDFCGF_MIG: BioMAP Diversity Plus: hDFCGF Assay for Monokine induced gamma interferon (MIG) Biomarker Activity (AID 2283063). The following applies: primary human foreskin fibroblasts; actives raise or lower the signal. Summed up: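 Fibroblasts (human foreskin, primary) dosed, 24 h, MIG by ELISA; fit bidirectional vs DMSO.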

Read-out in experiment [12]: Matrix Metallopeptidase 1 (MMP1), MMP1 (gene 4312)
The experiment is described as follows: BSK_hDFCGF_MMP1: BioMAP Diversity Plus: hDFCGF Assay for Matrix Metallopeptidase 1 (MMP1) Biomarker Activity (AID 2283064). As to conditions: primary human foreskin fibroblasts; actives raise or lower the signal. In outline: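 Primary human foreskin fibroblasts in the hDFCGF system were dosed with test chemical, and MMP1 was measured by ELISA 24 h later. Values come from bidirectional curve fitting against the DMSO baseline.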

Read-out in experiment [13]: Vascular cell adhesion molecule 1 (VCAM1), VCAM1 (gene 7412)
The experiment is described as follows: BSK_hDFCGF_VCAM1: BioMAP Diversity Plus: hDFCGF Assay for Vascular cell adhesion molecule 1 (VCAM1) Biomarker Activity (AID 2283065).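 As to AC50: VCAM-1 protein level quantified by ELISA after 24 h chemical exposure.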 The following applies: primary human foreskin fibroblasts; actives raise or lower the signal. Summed up:
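ELISA read-out of VCAM-1 on human skin fibroblasts, 24 h post-dose; gain or loss of signal fitted bidirectionally against DMSO baseline.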

Read-out in experiment [14]: Plasminogen activator inhibitor-1 (PAI1), SERPINE1 (gene 5054)
The experiment is described as follows: BSK_hDFCGF_PAI1: BioMAP Diversity Plus: hDFCGF Assay for Plasminogen activator inhibitor-1 (PAI1) Biomarker Activity (AID 2283066). The following applies: primary human foreskin fibroblasts; actives raise or lower the signal. Summed up:
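Human foreskin fibroblast primary cells, 24 h chemical exposure; PAI-1 measured by ELISA. Bidirectional fitting relative to DMSO; parallel cultures stained with SRB for total protein to flag overt cytotoxicity.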

Read-out in experiment [15]: Intercellular Adhesion Molecule 1 (ICAM1), ICAM1 (gene 3383)
In words: BSK_KF3CT_ICAM1: BioMAP Diversity Plus: KF3CT Assay for Intercellular Adhesion Molecule 1 (ICAM1) Biomarker Activity (AID 2283067). As to conditions: primary human keratinocytes with fibroblasts; actives raise or lower the signal. In outline:
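ELISA readout of ICAM-1; KF3CT human skin co-culture (keratinocytes + foreskin fibroblasts), 24 h post-dose; gain/loss fit vs DMSO baseline.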

Experiment [16] in a line: BSK_KF3CT_SRB: Viability Assessment in the BioMAP Diversity Plus: KF3CT Assay (AID 2283069).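 Also: total protein by sulforhodamine B staining as a cytotoxicity measure; read 24 h after compound addition.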 As to conditions: primary human keratinocytes with fibroblasts. In outline:
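Human primary keratinocyte plus foreskin fibroblast co-culture exposed to chemicals for 24 h. Total protein measured by 0.1% sulforhodamine B staining after 10% TCA fixation, read at 560 nm; bidirectional fitting versus DMSO baseline.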

Read-out in experiment [17]: Interleukin-1 alpha (IL1a), IL1A (gene 3552)
The experiment is described as follows: BSK_KF3CT_IL1a: BioMAP Diversity Plus: KF3CT Assay for Interleukin-1 alpha (IL1a) Biomarker Activity (AID 2283070). The following applies: primary human keratinocytes with fibroblasts; actives raise or lower the signal. Summed up:
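Human keratinocyte plus foreskin fibroblast primary co-culture, sampled 24 h after chemical dosing. IL-1a measured by ELISA; responses fitted bidirectionally against DMSO baseline (negative control), so gain or loss of signal both count.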

Read-out in experiment [18]: Interferon-gamma inducible Protein 10 (IP10), CXCL10 (gene 3627)
In words: BSK_KF3CT_IP10: BioMAP Diversity Plus: KF3CT Assay for Interferon-gamma inducible Protein 10 (IP10) Biomarker Activity (AID 2283068). The following applies: primary human keratinocytes with fibroblasts; actives raise or lower the signal. Summed up: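 Signal is secreted/surface IP-10 by ELISA in a human primary skin co-culture of keratinocytes and foreskin fibroblasts, taken 24 h post-dosing; DMSO served as negative control.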

Read-out in experiment [19]: TIMP metallopeptidase inhibitor 1 (TIMP1), TIMP1 (gene 7076)
The experiment is described as follows: BSK_hDFCGF_TIMP1: BioMAP Diversity Plus: hDFCGF Assay for TIMP metallopeptidase inhibitor 1 (TIMP1) Biomarker Activity (AID 2283062). The following applies: primary human foreskin fibroblasts; actives raise or lower the signal. Summed up:
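ELISA readout of TIMP-1 from human dermal foreskin fibroblast cultures 24 h post-dosing. Curves were fitted in both directions against DMSO baseline, with SRB total-protein staining in parallel cultures as a cytotoxicity check.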

Active and inactive are the calls of the source. The calls were made as follows: active = hit-call score of the fitted dose curve at least 0.9, where 1 is the maximum; inactive = score below 0.9.

In the case of `CC(C)[C@H](C(=O)O[C@H](C#N)c1cccc(Oc2ccccc2)c1)c1ccc(Cl)cc1`, the half-maximal activity concentration (AC50) (commonly the concentration giving half of the maximal activity seen) is 4.81 µM (active) in [1], 3.36 µM (active) in [8] and 3.97 µM (active) in experiment [12]. The outcome in [2], in experiment [3], in [4], in experiment [5], in [6] and in [7] was inactive. The outcome in [9], in [10], in experiment [11], in experiment [13], in experiment [14] and in experiment [15] was inactive. Besides, the outcome in [16] and in [17] was inactive.
In the case of `CC1(C(=O)Nc2ccc(O)c(Cl)c2Cl)CCCCC1`, the result in [1], in experiment [2], in [3], in experiment [5], in experiment [6] and in experiment [7] was inactive. Besides, the result in experiment [8], in [9], in [10], in experiment [11], in experiment [12] and in experiment [13] was inactive. Also, the result in experiment [14], in experiment [15], in experiment [18], in experiment [16] and in experiment [17] was inactive.
For the compound `COP(=O)(OC)OC(Br)C(Cl)(Cl)Br` (stereo not drawn), the outcome in experiment [1], in experiment [2] and in [7] was inactive. The AC50 in experiment [3] was 13.9 µM (active); in experiment [4], 32 µM (active); in [5] it was 18.5 µM (active); in experiment [6], 31.5 µM (active); in experiment [8] it was 2.6 µM (active); in [9] it was 16.4 µM (active). For the same compound, the concentration at half-maximal activity (AC50) in experiment [10] is 20 µM (active); in experiment [11], 17.5 µM (active); in experiment [12] it was 32.7 µM (active); in [13], 13.4 µM (active); in [14], 30.1 µM (active); in experiment [15], 31.1 µM (active). Also, the AC50 is 30 µM (active) in [18], 26.1 µM (active) in experiment [16] and 27.1 µM (active) in experiment [17].
`CON=C(C(=O)OC)c1ccccc1CON=C(C)c1cccc(C(F)(F)F)c1`: the result in experiment [1], in experiment [2], in experiment [3], in experiment [4], in experiment [9] and in [11] was inactive. The result in experiment [13], in experiment [15], in experiment [16] and in experiment [17] was inactive. Further, the AC50 in experiment [5] is 8.45 µM (active); in experiment [6], 1.47 µM (active); in experiment [7], 2.78 µM (active); in [8], 2.77 µM (active); in experiment [10], 4.21 µM (active); in [19], 5.26 µM (active). Further, the AC50 was 2.74 µM (active) in experiment [12], 4 µM (active) in experiment [14] and 18 µM (active) in experiment [18].
On to `COc1cc(OC)nc(Sc2cccc(Cl)c2C(=O)O)n1`, for which the outcome in [1], in experiment [2], in experiment [3], in [4], in [5] and in [6] was inactive. The outcome in experiment [7], in experiment [8], in experiment [9], in experiment [10], in experiment [11] and in [13] was inactive. The result in experiment [14], in experiment [15], in experiment [18], in experiment [16] and in [17] was inactive.

For the origin of these results see PubChem BioAssay (EPA / NIEHS).
